USP30 inh – inhibitors of human USP30 deubiquitinase. inhibition, % at 25 µM. Q70CQ3. purified USP30, Ub-rhodamine cleavage fluorescence. hit rate 5.3% among 47,000
USP28 block – blocks human USP28 ubiquitin-rhodamine cleavage. Q96RU2. purified USP28, Ub-rhodamine cleavage fluorescence, 30 min. inhibition, % at 25 µM. hit rate 3% among 47,000. AID 1645857
USP17 inh – human USP17-like deubiquitinase inhibition; AID 1645855; A8MUK1; inhibition, % at 50 µM; hit rate 6.5% among 47,000; purified USP17, Ub-rhodamine cleavage fluorescence, 3 h
Target sequence (A8MUK1 whole entry, looked up): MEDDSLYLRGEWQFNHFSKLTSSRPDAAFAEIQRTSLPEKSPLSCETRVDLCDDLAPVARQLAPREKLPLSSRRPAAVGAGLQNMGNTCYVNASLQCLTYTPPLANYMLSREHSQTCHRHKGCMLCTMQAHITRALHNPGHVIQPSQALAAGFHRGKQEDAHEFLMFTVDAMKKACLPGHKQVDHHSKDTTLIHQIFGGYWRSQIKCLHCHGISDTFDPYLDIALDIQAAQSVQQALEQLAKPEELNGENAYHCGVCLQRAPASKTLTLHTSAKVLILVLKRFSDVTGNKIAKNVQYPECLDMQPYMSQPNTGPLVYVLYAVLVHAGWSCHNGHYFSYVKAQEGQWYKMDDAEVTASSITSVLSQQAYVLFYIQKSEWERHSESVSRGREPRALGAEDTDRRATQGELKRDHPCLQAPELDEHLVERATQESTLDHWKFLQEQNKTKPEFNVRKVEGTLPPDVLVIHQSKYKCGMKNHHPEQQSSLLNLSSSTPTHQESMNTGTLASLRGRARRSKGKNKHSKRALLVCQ
OTUD3 inh – human OTUD3 deubiquitinase inhibition; purified OTUD3, Ub-rhodamine fluorescence, 2 h; Q5T2D3; inhibition, % at 25 µM; AID 1645858; hit rate 0.7% among 47,000
* = called active by the depositor; i = inactive; . = no result shown. Sampled rows, rich in hits. Any-hit rate of the full collection: about 11%. Cut-off read from the data, not from the text of the source: active = inhibition above about 30%; inactive = the rest.

SMILES | USP30 inh | USP28 block | USP17 inh | OTUD3 inh
Cc1ccc(CNC(=O)NC2CCN(c3ccc(F)cc3)C2=O)cc1 (centres undefined) | 9 | 8 | 21 | 11
CC(C)N1CC[C@@H]2[C@H]1C(=O)NC[C@H](CCC(=O)N1CCN(c3ccccc3)CC1)N2C | -3 | 4 | -61 | 4
O=C(COc1ccc(Cl)cc1)N1CCC(c2c[nH]c3ccccc23)(c2c[nH]c3ccccc23)CC1 | 39* | 5 | . | 25
Cc1ccc(-n2cc3c(N4CCCC(C(=O)NCC5CCCCC5)C4)ncnc3n2)cc1 (centres undefined) | 39* | 10 | 60* | -9
O=C(Nc1ccc(O)cc1)c1cccn2c(-c3ccccc3F)nnc12 | 25 | 37* | -6 | 0
CN1C(=O)c2cc(NC(=O)CC3CCCC3)ccc2N2CCN=C12 | -2 | -9 | -9 | -3
CCOc1ccc2cc3c(nc2c1)OC(=O)N(Cc1ccc(OC)cc1)C3 | 38* | 14 | 27 | 21
O=C(Nc1ccc(OC(F)(F)F)cc1)NC1CCCc2ccccc21 (centres undefined) | -3 | -1 | -3 | 2
Cc1ccc(S(=O)(=O)Nc2cc3[nH]c(=O)[nH]c3cc2C)c(C)c1 | -13 | -10 | -1 | -17
Cc1cc(C)c(NC(=O)/C=C/c2ccc3ccccc3n2)c(C)c1 | -140 | -58 | 34* | -40
CC1CCN(S(=O)(=O)N2CCCC(C(=O)NCc3ccccc3)C2)CC1 (centres undefined) | 36* | 14 | 27 | 9
CC(=O)c1ccc(N2C(=O)N(Cc3cccc([N+](=O)[O-])c3)c3ccccc3S2(=O)=O)cc1 | 53* | 18 | 14 | 15
Cc1c(C(C)OC(=O)c2ccc(F)cc2)sc2ncnn12 (centres undefined) | 32* | 29 | 17 | 18
O=C(Nc1nc2c(s1)CN(C(=O)/C=C/c1ccco1)CC2)C1CCCO1 (centres undefined) | -274 | -35 | -18 | -40
O=C(CSc1ccccc1)N1CCC(n2cccc2)CC1 | -12 | -21 | -13 | -18
COc1ccc(Cl)c(NC(=O)C2CC(=O)Nc3cc(-c4ccccc4)nn32)c1 (centres undefined) | 22 | 29 | 57* | 12
O=C(NCCc1ccc(Cl)cc1)c1cc2ccccc2s1 | 28 | 12 | 13 | 7
O=C(NCC1CCCO1)c1cn(Cc2ccccc2)nc1-c1cccnc1 (centres undefined) | -10 | -9 | 0 | 1
COc1cccc(NC(=O)CSc2cc(C)c3cc(S(=O)(=O)N(C)C)ccc3n2)c1 | -61 | -12 | -19 | -12
CC(=O)Nc1cc(-c2cccc(CO)c2)cn2c(-c3ccc(S(C)(=O)=O)cc3)cnc12 | -57 | -23 | -11 | -15
Nc1c(-c2nc3ccccc3[nH]2)c2nc3ccccc3nc2n1Cc1ccccc1 | -225 | -28 | -5 | -21
Clc1ccccc1CSc1nnc(C2CCCCC2)n1Cc1ccccc1 | 57* | 23 | 37* | 23
O=C(OCc1cccc(Cl)c1)c1ccc2ccccc2n1 | 21 | 91* | 25 | 17
N#CCCN(C(=O)c1cc2c(s1)-c1ccccc1OC2)c1ccccc1 | 26 | 19 | 6 | 0
CCCN1Cc2cccc(C(=O)NCCc3ccccc3)c2C1=O | 8 | 31* | 0 | 5
SMILES | USP30 inh | USP28 block | USP17 inh | OTUD3 inh
O=S(=O)(c1ccccc1)N1CCN(c2ccc(-c3cccnc3)nn2)CC1 | -6 | 0 | 49* | -7
O=S(=O)(Nc1ccc(N2CCCCC2)cc1)c1cccc(F)c1 | -28 | -6 | -12 | -11
Cc1cn[nH]c1C1CCCCN1C(=O)CCc1cc(Cl)no1 (centres undefined) | 7 | 7 | 2 | 6
CCN(CC)c1ccc(NC(=O)C2=CCN(S(=O)(=O)c3ccc(F)cc3)CC2)c(C)c1 | 14 | 35* | -4 | -3
O=C1c2oc3ccccc3c(=O)c2C(c2ccco2)N1c1nc2ccc(Cl)cc2s1 (centres undefined) | -81 | -9 | -1 | -2
CCCCCn1c(=O)[nH]c2cc(C(=O)NCCN3CCC(Cc4ccccc4)CC3)ccc2c1=O | 44* | 14 | 21 | 17
O=C(c1ccco1)N1CCN(C(c2cccc(F)c2)c2sc3ncnn3c2O)CC1 (centres undefined) | 0 | 1 | 0 | 5
Cc1cccc(C(=O)OCC(=O)Nc2ccc3[nH]c(=O)[nH]c3c2)c1 | 77* | 48* | 57* | 32*
O=C(CSc1nnc(Cc2ccccc2)n1C1CCCCC1)Nc1ccccc1Cl | 20 | 14 | 4 | 6
CC(C)c1ccc(/C=C/C(=O)N2CCc3ccccc3C2)cc1 | 36* | 29 | 54* | 27
Cc1ccc(N2CCN(C(=O)Cn3cc(-c4ccc(F)cc4)oc3=O)CC2)cc1 | -15 | -8 | -5 | -9
Cc1nc(-c2cccc(NC(=O)c3ccccc3Cl)c2)no1 | 18 | 52* | 5 | 15
COc1cccc(NC(=O)N2CCN(C3=CC4=NC(C)CN4C=N3)CC2)c1 (centres undefined) | 0 | 20 | -6 | 5
NS(=O)(=O)c1ccc(CCNC(=O)COC(=O)c2cc(-c3ccc(Cl)cc3)nc3ccccc23)cc1 | 39* | 37* | 30* | 9
O=C(c1ccc(S(=O)(=O)N2CCOCC2)cc1)N1CCN(C2=NS(=O)(=O)c3ccccc32)CC1 | 11 | 4 | 1 | 0
COc1ccc(NC(=O)C2C3C=CC4(O3)C2C(=O)N(CCc2ccccc2)C4C(=O)NC2CCCCC2)cc1 (centres undefined) | 56* | 7 | 35* | 22
Cc1nc(-c2cccc(NC(=O)c3ccc(C#N)cc3)c2)no1 | . | . | 17 | 5
Cc1ccc(COc2cc(C(=O)NC(C)C)c3ccccc3n2)cc1 | 35* | 12 | 10 | 8
COc1ccc2cc3c(nc2c1)OC(=O)N(CCc1cccc(F)c1)C3 | 29 | 15 | 56* | 16
O=C(COc1cccc(-n2cnnn2)c1)Nc1ccc2c(c1)OCCO2 | 14 | 50* | 5 | 3
COC(=O)C1CCN(C(=O)CC[C@H]2CNC(=O)[C@@H]3[C@@H](CCN3C3CCCCC3)N2C)CC1 | -13 | 31* | -50 | 9
COc1ccc(NC(=O)Cn2c(=O)n(Cc3ccco3)c(=O)c3ccc(C(=O)NC4CCCC4)cc32)cc1 | 10 | 0 | 11 | 9
Cc1cc(NC(=O)C2CCCN(S(=O)(=O)N3CCCCCC3)C2)no1 (centres undefined) | -7 | -9 | -2 | -8
CC(=O)N1CCC(C(=O)Nc2ccc(N3CCOCC3)cc2)CC1 | -33 | -11 | -8 | -8
O=C(c1cnc2n1CC(c1cccc(C(F)(F)F)c1)CC2)N1CCNCC1 (centres undefined) | 30* | 4 | -39 | 7
CC(=O)O[C@@H]1OC(=O)[C@](C)(C(C)=O)[C@@H]1C | 33* | 11 | 39* | 17
CN1CCCN(C(=O)c2ccc(-n3cc(CNC(=O)C4CC4)cn3)cc2)CC1 | 4 | 1 | 0 | 3
COc1ccc(C(=O)N2CCOC23CCN(c2ccc([N+](=O)[O-])cc2)CC3)cc1 | 15 | 13 | -9 | 0
O=C(O)CCCCc1cc(O)cc(O)c1 | -78 | -20 | -44 | -12
COc1cc(C)c(NC(=O)c2cc(-c3ccccc3)c(N3CCOCC3)s2)cc1OC | -10 | 19 | 59* | -2

Compound activity from PubChem.
